Laboratory results as given in PubChem BioAssay (NCATS).
Calls of active or inactive are those of the source. Calls come from the whole dose curve.

molecular target: Tumor susceptibility gene 101 protein (Homo sapiens) (UniProt Q99816); experiment: qHTS Validation Assay for Iinhibitors of HIV-1 Budding by Blocking the Interaction of PTAP/TSG101 (AID 485342); conditions: TSG101-PTAP binding, fluorescence polarization, 4-point titration; series mostly up to 115 µM
Text: NIH Molecular Libraries Probe Production Network [MLPCN]
NIH Chemical Genomics Center [NCGC]
PI Name: Dr. Eric Freed, NCI
Stages of the HIV-1 replication cycle, specifically virus assembly and release, provide underexploited targets for the development of novel antiviral inhibitors. The late stages of HIV-1 replication are mediated by the Gag precursor protein, Pr55Gag. Expression of Pr55Gag is both necessary and sufficient for the production of virus-like particles from Gag-expressing cells. The Gag protein hijacks key host proteins involved in endocytic machinery of the host cell to promote endosomal processing and viral budding. The budding process requires a direct interaction between a […] (PTAP) motif in the p6 domain of Gag and the cellular endosomal sorting protein known as Tsg101. In this way, the Gag PTAP motif promotes the host cells to recruit viral particles to the plasma membrane where the new viral particles are released, effectively turning the host cells into viral factories. A fluorescence anisotropy assay has been developed to quantitatively measure the PTAP-Tsg101 interaction which can be used to screen for inhibitors of this interaction.
NCGC Assay Protocol Summary:
Two uL of the Tsg101 binding domain in buffer (10 mM HEPES pH 7.5; 0.15 M NaCl, 0.01% Tween 20; 3 mM EDTA;0.1 mM TCEP) was dispensed into Greiner black MB 1536-well plates (final concentration 10 uM). Then, 23 nL of compounds or DMSO were delivered to each well using a pin tool. Finally, 2 uL of a FITC-labeled peptide containing the PTAP motif (1) in the same buffer was dispensed (50 nM final concentration) and the binding was allowed to proceed for 20 min. at r.t. Fluorescent polarization was determined using FITC excitation and polarized emission filters on a Perkin Elmer Viewlux.
Keywords: Tsg101, PTAP, Gag, HIV, fluorescent polarization, MLSMR, MLPCN, NIH Roadmap, qHTS, NCGC

Chain of Tumor susceptibility gene 101 protein (Homo sapiens) (Q99816 whole entry, looked up): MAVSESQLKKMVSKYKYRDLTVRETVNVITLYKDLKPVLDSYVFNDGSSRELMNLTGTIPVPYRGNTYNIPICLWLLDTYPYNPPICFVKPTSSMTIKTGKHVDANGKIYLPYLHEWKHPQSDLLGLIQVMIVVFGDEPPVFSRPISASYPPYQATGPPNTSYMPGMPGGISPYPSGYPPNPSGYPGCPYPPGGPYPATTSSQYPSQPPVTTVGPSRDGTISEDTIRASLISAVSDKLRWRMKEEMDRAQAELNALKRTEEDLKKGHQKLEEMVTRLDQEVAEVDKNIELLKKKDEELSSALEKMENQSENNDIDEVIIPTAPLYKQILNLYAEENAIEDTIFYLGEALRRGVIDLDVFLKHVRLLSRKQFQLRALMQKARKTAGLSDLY

Structure (SMILES)	outcome
COc1cc(C(=O)OCCCN2CCCN(CCCOC(=O)c3cc(OC)c(OC)c(OC)c3)CC2)cc(OC)c1OC	inactive
CCN(CC)CCNC(=O)c1cc(S(C)(=O)=O)ccc1OC	inactive
C[N+](C)(C)CCCCCCCCCC[N+](C)(C)C	inactive
C[C@]12CCC(=O)C=C1CC[C@@H]1[C@@H]2CC[C@@]2(C)[C@H]1CC[C@]2(O)C(=O)CO	inactive
O=C(CCCN1CCC(O)(c2cccc(C(F)(F)F)c2)CC1)c1ccc(F)cc1	inactive
Cc1cccc(C)c1NC(=O)C(C)N (stereo not given)	inactive
OC(CCN1CCCCC1)(c1ccccc1)C1CCCCC1 (stereo not given)	inactive
CN(C)C(=O)Oc1ccc[n+](C)c1	inactive
C(=C\c1ccccc1)/CN1CCN(C(c2ccccc2)c2ccccc2)CC1	inactive
CN1C[C@H](C(=O)N[C@]2(C)O[C@@]3(O)[C@@H]4CCCN4C(=O)[C@H](Cc4ccccc4)N3C2=O)C[C@@H]2c3cccc4[nH]cc(c34)C[C@H]21	inactive
CNCCCN1c2ccccc2CCc2ccccc21	inactive
CN(C)CCOC(=O)COc1ccc(Cl)cc1	inactive
c1cnc(N2CCN(Cc3ccc4c(c3)OCO4)CC2)nc1	inactive
CC(C)(C)NCC(O)c1cc(O)cc(O)c1 (stereo not given)	inactive
CC1=C(C)C(=O)C(CCCCC#CCCCC#CCO)=C(C)C1=O	inactive
c1ccc2c(c1)CCCC2C1=NCCN1 (stereo not given)	inactive
COCCOC(=O)C1=C(C)NC(C)=C(C(=O)OC(C)C)C1c1cccc([N+](=O)[O-])c1 (stereo not given)	inactive
COc1ccc(CCN(C)CCCC(C#N)(c2cc(OC)c(OC)c(OC)c2)C(C)C)cc1OC (stereo not given)	inactive
CC(C)NNC(=O)c1ccncc1	inactive
CC(C)(Oc1ccc(CCNC(=O)c2ccc(Cl)cc2)cc1)C(=O)O	inactive

Structure (SMILES)	outcome
COCCc1ccc(OCC(O)CNC(C)C)cc1 (stereo not given)	inactive
COc1ccc2c(c1OC)C(=O)O[C@@H]2[C@H]1c2c(cc3c(c2OC)OCO3)CCN1C	inactive
CCN(CC)CC(=O)Nc1c(C)cccc1C	inactive
CNCCC(Oc1ccccc1OC)c1ccccc1 (stereo not given)	inactive
COC(=O)[C@@H](N)Cc1ccc(O)c(O)c1	inactive
OCCN1CCN(CCCN2c3ccccc3C=Cc3ccccc32)CC1	inactive
CCCCNC(=O)NS(=O)(=O)c1ccc(C)cc1	inactive
CCCN1C[C@H](CSC)C[C@@H]2c3cccc4[nH]cc(c34)C[C@H]21	inactive
O=c1[nH]c(=O)n([C@H]2C[C@H](O)[C@@H](CO)O2)cc1Br	inactive
C=CCc1ccccc1OCC(O)CNC(C)C (stereo not given)	inactive
Cc1nnc(SCC2=C(C(=O)O)N3C(=O)[C@@H](NC(=O)Cn4cnnn4)[C@H]3SC2)s1	inactive
COC(=O)C1=C(C)NC(C)=C(C(=O)OCCN(C)Cc2ccccc2)C1c1cccc([N+](=O)[O-])c1 (stereo not given)	inactive
COc1ccc([C@@H]2Sc3ccccc3N(CCN(C)C)C(=O)[C@@H]2OC(C)=O)cc1	inactive
CCN1CCc2nc(N)oc2CC1	inactive
C[C@H](CS)C(=O)N1CCC[C@H]1C(=O)O	inactive
CC(N=C(NC#N)Nc1ccncc1)C(C)(C)C (stereo not given)	inactive
CCO/C([O-])=N/c1c[n+](N2CCOCC2)no1	inactive
CC(C)[N+](C)(CCOC(=O)C1c2ccccc2Oc2ccccc21)C(C)C	inactive
CCn1cc(C(=O)O)c(=O)c2cc3c(cc21)OCO3	inactive
Nc1ncn([C@@H]2O[C@H](CO)[C@@H](O)[C@H]2O)c(=O)n1	inactive
